# Experimental data from PubChem BioAssay (Tox21).
# Values joined by “and” are separate entries in the source; they are usually repeats but may differ in a detail not shown here. Equal values may be shown once. A number with no mark means an inactive call. Inconclusive results are not listed. Where a call stands in place of a potency, no number is given. Active and inactive are the calls of the source. Unless noted, calls follow the shape of the dose curve; as a rule, active = well fitted curve in the direction sought with a large enough effect in the repeat runs; inconclusive = weak or mixed curves; inactive = no such curve, though single readings can be large; an effect the other way counts as inactive or inconclusive.
# How the values were obtained:
# [1] = target: Acetylcholinesterase (Homo sapiens) (UniProt P22303); test: Acetylcholinesterase (AChE) small molecule antagonists: enzyme-based qHTS assay (AID 1347397; calls by dose curve; also: nearly all actives have a fitted effect of over 55% in size; also: potency is read from the fitted curve at half-maximal effect); conditions: Potency: AChE enzyme activity inhibition
# Method in brief: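 In this quantitative HTS, compounds from the Tox21 10K collection were preincubated 30 min at ambient temperature with recombinant human AChE dispensed at 50 mU/mL. Hydrolysis of acetylthiocholine was then followed for 10 min by DTNB colour development.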
# [2] = target: Acetylcholinesterase (Homo sapiens) (UniProt P22303); test: Acetylcholinesterase (AChE) small molecule antagonists: fluorescence cell-based qHTS assay (AID 1347398; calls by dose curve; also: nearly all actives have a fitted effect of over 50% in size; also: potency is read from the fitted curve at half-maximal effect); conditions: Potency: AChE activity
# Method in brief: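 Cells (SH-SY5Y) attached overnight, were dosed with compound or DMSO vehicle for 30 min at 37 C, and then incubated 40 min at room temperature with acetylthiocholine and Thiolite Green; green fluorescence indexed AChE activity.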
# [3] = target: Cytochrome P450 2D6 (Homo sapiens) (UniProt P10635); test: Cytochrome P450 Family 2 Subfamily D Member 6 (CYP2D6) small molecule antagonists: luciferase reporter qHTS assay (AID 1671196); also: nearly all actives have a fitted effect of over 50% in size; also: potency is read from the fitted curve at half-maximal effect
# Method in brief: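 Luminogenic proluciferin substrate, CYP2D6 enzyme; 10 min RT preincubation with compound, NADPH regeneration system added, 1 h RT. Stop/detection reagent, 20 min RT, luminescence read (RLU). Signal proportional to CYP activity.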
# [4] = target: Cytochrome P450 2C19 (Homo sapiens) (UniProt P33261); test: Cytochrome P450 Family 2 Subfamily C Member 19 (CYP2C19) small molecule antagonists: luciferase reporter qHTS assay (AID 1671197); also: nearly all actives have a fitted effect of over 65% in size; also: potency is read from the fitted curve at half-maximal effect
# Method in brief: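 P450-Glo CYP2C19 screening system; proluciferin substrate; DMSO compound stocks; 10 min RT preincubation; NADPH regeneration, 1 h at 37C; luciferin detection reagent, 20 min RT; luminescence as RLU.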
# [5] = target: Cytochrome P450 2C9 (Homo sapiens) (UniProt P11712); test: Cytochrome P450 Family 2 Subfamily C Member 9 (CYP2C9) small molecule antagonists: luciferase reporter qHTS assay (AID 1671198); also: nearly all actives have a fitted effect of over 50% in size; also: potency is read from the fitted curve at half-maximal effect
# Method in brief: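 P450-Glo proluciferin substrate with CYP2C9 enzyme; 10 min RT preincubation, then NADPH regeneration 1 h at 37C; luciferin detection reagent 20 min RT, luminescence in relative luminescence units.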
# [6] = target: Voltage-gated inwardly rectifying potassium channel KCNH2 (Homo sapiens) (UniProt Q12809); test: Human Ether-a-go-go-Related Gene (hERG) channel small molecule antagonists: fluorescence cell-based qHTS assay (AID 1671200); also: nearly all actives have a fitted effect of over 50% in size; also: potency is read from the fitted curve at half-maximal effect
# Method in brief: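 Read-out: thallium influx as a surrogate for potassium, tracked as fluorescence (480 nm ex/540 nm em) every second for 2 min after Stimulus Buffer addition in dye-loaded hERG-U2OS cells.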
# [7] = target: Cytochrome P450 3A4 (Homo sapiens) (UniProt P08684); test: Cytochrome P450 Family 3 Subfamily A Member 4 (CYP3A4) small molecule antagonists: luciferase reporter qHTS assay (AID 1671201); also: nearly all actives have a fitted effect of over 50% in size; also: potency is read from the fitted curve at half-maximal effect
# Method in brief: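 Luminescent readout (RLU) proportional to CYP3A4 activity, from luciferin generated off a proluciferin substrate. Enzyme–substrate mix plus compound 10 min at room temp, NADPH regeneration 1 h, detection reagent 20 min.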
# [8] = target: Cytochrome P450 1A2 (Homo sapiens) (UniProt P05177); test: Cytochrome P450 Family 1 Subfamily A Member 2 (CYP1A2) small molecule antagonists: luciferase reporter qHTS assay (AID 1671199); also: nearly all actives have a fitted effect of over 50% in size; also: potency is read from the fitted curve at half-maximal effect
# Method in brief: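 Luminescence readout (relative luminescence units) after luciferin detection reagent, 20 min RT. Preceded by 1 h room-temperature CYP1A2 reaction with NADPH regeneration solution following 10 min compound preincubation with enzyme and proluciferin substrate. Furafylline positive control.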
# [9] = target: Acetylcholinesterase (Homo sapiens) (UniProt P22303); test: Acetylcholinesterase (AChE) small molecule antagonists: enzyme-based qHTS assay with human liver microsomes (AID 1347399; calls by dose curve; also: nearly all actives have a fitted effect of over 60% in size); conditions: Potency: qHTS inhibition
# Method in brief: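 Recombinant human AChE (50 mU/mL in the enzyme mix) and human liver microsomes (0.25 mg/mL final) were preincubated with compound and NADPH (0.25 mg/mL final) for 30 min at 37 C. Acetylthiocholine/DTNB was then added; thiocholine was read colorimetrically after 10 min at room temperature.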
# Sequence of Acetylcholinesterase (Homo sapiens) (P22303 whole entry, looked up): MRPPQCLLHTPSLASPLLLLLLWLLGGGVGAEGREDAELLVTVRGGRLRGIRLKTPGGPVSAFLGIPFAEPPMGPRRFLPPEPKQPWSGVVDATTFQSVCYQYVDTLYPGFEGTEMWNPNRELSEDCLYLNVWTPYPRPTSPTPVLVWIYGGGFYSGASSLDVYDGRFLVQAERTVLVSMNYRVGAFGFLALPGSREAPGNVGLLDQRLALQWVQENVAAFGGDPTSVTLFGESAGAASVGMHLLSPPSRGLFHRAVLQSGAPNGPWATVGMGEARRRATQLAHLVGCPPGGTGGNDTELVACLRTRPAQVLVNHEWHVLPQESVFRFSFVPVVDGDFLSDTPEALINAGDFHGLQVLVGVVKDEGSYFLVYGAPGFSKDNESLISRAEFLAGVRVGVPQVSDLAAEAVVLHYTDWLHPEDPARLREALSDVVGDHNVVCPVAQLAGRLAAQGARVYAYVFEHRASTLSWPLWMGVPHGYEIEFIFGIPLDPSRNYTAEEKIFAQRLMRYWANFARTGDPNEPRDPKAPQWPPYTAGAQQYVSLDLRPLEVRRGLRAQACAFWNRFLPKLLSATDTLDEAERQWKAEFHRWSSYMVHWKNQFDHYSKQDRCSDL
# Sequence of Voltage-gated inwardly rectifying potassium channel KCNH2 (Homo sapiens) (Q12809 whole entry, looked up): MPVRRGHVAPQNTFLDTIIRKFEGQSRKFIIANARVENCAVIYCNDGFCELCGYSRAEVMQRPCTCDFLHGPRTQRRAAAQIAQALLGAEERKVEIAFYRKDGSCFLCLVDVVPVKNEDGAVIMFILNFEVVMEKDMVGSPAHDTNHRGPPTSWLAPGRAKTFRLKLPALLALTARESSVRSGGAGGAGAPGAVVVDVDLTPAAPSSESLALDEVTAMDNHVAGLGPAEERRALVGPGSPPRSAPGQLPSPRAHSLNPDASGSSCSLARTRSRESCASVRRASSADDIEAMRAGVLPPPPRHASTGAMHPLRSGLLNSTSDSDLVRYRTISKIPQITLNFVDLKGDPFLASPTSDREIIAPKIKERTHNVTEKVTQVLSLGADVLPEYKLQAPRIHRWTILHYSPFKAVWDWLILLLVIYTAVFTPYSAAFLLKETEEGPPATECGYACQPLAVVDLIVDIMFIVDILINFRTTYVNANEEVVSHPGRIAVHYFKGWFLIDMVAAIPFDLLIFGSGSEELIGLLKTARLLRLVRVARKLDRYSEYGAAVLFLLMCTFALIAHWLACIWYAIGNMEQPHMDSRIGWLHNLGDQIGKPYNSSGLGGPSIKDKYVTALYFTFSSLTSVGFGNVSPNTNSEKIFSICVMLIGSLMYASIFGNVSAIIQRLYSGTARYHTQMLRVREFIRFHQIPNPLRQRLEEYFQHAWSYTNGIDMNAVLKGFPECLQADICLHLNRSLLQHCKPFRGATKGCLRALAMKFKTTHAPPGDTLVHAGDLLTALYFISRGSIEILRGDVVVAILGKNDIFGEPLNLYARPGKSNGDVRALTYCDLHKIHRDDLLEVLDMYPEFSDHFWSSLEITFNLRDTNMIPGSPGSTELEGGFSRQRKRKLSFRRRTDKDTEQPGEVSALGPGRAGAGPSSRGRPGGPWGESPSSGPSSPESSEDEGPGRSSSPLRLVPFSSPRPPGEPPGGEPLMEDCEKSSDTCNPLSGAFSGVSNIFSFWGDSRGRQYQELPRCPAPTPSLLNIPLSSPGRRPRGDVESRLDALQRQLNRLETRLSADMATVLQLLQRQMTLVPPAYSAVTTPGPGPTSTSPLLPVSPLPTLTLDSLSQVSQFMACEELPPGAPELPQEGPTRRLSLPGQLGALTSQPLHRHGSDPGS
# Sequence of Cytochrome P450 2D6 (Homo sapiens) (P10635 whole entry, looked up): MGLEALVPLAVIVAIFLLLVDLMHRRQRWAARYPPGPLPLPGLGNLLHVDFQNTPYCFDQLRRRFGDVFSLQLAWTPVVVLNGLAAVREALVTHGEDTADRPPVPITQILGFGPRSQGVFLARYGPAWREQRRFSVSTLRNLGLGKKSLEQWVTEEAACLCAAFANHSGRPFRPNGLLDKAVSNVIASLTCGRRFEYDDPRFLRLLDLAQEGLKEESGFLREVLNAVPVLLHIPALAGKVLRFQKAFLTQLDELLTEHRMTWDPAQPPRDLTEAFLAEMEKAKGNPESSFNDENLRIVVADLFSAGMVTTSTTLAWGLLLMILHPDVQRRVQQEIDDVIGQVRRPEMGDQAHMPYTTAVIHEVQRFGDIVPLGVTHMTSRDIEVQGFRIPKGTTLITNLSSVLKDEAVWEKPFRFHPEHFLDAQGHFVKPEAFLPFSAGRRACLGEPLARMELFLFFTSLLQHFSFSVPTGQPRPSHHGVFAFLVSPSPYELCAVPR
# Sequence of Cytochrome P450 1A2 (Homo sapiens) (P05177 whole entry, looked up): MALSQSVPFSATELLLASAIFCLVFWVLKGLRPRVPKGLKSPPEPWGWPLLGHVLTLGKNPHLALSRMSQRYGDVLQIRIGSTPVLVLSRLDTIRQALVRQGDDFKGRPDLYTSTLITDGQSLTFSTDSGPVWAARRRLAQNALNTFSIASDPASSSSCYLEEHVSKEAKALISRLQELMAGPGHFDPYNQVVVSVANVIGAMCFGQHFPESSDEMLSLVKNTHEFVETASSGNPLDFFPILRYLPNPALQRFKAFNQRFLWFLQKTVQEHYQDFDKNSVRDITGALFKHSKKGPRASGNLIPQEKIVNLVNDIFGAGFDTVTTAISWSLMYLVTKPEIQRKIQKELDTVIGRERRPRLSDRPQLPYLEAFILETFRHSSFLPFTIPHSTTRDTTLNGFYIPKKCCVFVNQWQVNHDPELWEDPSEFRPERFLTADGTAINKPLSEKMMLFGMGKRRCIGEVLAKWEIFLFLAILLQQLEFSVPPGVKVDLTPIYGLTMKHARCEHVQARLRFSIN
# Sequence of Cytochrome P450 3A4 (Homo sapiens) (P08684 whole entry, looked up): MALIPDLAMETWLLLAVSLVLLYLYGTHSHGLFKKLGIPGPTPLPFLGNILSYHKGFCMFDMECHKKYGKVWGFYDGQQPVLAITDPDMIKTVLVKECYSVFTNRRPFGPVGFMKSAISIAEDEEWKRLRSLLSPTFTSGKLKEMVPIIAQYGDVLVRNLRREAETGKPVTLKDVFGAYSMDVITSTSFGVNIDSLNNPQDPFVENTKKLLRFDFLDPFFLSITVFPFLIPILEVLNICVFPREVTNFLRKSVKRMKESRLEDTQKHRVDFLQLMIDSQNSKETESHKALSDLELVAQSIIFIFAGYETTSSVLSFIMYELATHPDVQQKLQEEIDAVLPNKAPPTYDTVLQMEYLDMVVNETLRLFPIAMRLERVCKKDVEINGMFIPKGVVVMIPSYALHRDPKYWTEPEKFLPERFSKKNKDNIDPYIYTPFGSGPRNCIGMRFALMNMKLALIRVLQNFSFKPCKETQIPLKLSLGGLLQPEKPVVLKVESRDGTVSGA
# Sequence of Cytochrome P450 2C19 (Homo sapiens) (P33261 whole entry, looked up): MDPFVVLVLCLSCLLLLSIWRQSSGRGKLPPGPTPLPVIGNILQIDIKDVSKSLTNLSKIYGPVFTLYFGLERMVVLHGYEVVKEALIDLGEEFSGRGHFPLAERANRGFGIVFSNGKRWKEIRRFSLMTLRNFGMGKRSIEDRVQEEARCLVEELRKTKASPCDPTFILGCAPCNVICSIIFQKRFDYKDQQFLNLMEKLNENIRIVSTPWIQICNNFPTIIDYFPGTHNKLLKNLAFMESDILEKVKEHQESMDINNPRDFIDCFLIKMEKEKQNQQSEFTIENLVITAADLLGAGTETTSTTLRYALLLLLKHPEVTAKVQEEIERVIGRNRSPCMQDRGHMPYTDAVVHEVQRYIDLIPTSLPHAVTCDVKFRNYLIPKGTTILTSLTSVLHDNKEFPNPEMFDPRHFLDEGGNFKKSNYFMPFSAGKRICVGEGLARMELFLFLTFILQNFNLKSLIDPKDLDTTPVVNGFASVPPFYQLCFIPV
# Sequence of Cytochrome P450 2C9 (Homo sapiens) (P11712 whole entry, looked up): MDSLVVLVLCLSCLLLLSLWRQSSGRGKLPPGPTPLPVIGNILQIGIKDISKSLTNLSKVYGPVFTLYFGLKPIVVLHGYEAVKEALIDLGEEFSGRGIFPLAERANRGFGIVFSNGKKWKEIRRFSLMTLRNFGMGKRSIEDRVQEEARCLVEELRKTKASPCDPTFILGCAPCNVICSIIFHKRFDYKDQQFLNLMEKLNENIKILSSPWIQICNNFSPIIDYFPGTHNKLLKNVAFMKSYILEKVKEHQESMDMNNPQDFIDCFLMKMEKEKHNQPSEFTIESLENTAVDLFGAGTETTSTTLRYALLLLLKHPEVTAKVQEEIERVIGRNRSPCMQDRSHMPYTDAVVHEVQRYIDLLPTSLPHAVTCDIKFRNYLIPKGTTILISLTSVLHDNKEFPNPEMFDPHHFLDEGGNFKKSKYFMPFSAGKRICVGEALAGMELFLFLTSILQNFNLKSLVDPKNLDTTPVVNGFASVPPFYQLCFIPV
SMILES,Potency [1],Potency [2],Potency [3],Potency [4],Potency [5],Potency [6],Potency [7],Potency [8],Potency [9]
CCOC(=O)CC(=O)CCl,inactive,inactive,inactive,inactive,inactive,inactive,inactive,,
Cc1cc(N=Nc2ccccc2C)ccc1N,inactive,inactive,,5.64 µM (active) and 8.94 µM (active),5.03 µM (active) and 5.64 µM (active),inactive,1.59 µM (active) and 7.1 µM (active),1.26 µM (active) and 2 µM (active),
CN(C)c1ccc(N=Nc2ccccc2)cc1,inactive,inactive,,20 µM (active),15.9 µM (active),inactive,inactive,3.56 µM (active),
CC[C@H]1C[C@@H]2C[C@H]3c4[nH]c5ccc(OC)cc5c4CCN(C2)[C@@H]13,inactive,,0.698 µM (active),,,,,44.1 µM (active),inactive
CCCCOCN(C(=O)CCl)c1c(CC)cccc1CC,inactive,inactive,,0.894 µM (active),3.99 µM (active),inactive,7.1 µM (active),,
CC(C)CCCCCCCOP(=O)(Oc1ccccc1)Oc1ccccc1,inactive,,,6.36 µM (active),6.36 µM (active),,,28.4 µM (active),inactive
CCCN(CCC)c1c([N+](=O)[O-])cc(S(N)(=O)=O)cc1[N+](=O)[O-],inactive,,62.7 µM (active),37.9 µM (active),5.12 µM (active),,21.3 µM (active),51.2 µM (active),inactive
Cc1cc(C)cc(OP(=O)(Oc2cc(C)cc(C)c2)Oc2cc(C)cc(C)c2)c1,inactive,inactive,,,5.73 µM (active),,2.03 µM (active),22.8 µM (active),
ClC1=C(Cl)C2(Cl)C3C(Cl)C(Cl)CC3C1(Cl)C2(Cl)Cl (stereo not drawn),inactive,inactive,inactive,3.16 µM (active) and 3.56 µM (active),31.6 µM (active) and 20 µM (active),24.5 µM (active),708 nM (active) and 2 µM (active),inactive,
c1ccc2c(c1)[nH]c1cnccc12,inactive,,7.11 µM (active),,31.8 µM (active),inactive,31.8 µM (active),7.98 µM (active),inactive
NNC(=O)c1ccccc1,inactive,inactive,,41 µM (active),41 µM (active),inactive,36.6 µM (active),32.6 µM (active),
CC1(C)CN=C(NN=C(/C=C/c2ccc(C(F)(F)F)cc2)/C=C/c2ccc(C(F)(F)F)cc2)NC1,inactive,inactive,11.2 µM (active),,,0.389 µM (active),inactive,,
CCOP(=S)(OCC)SCCS(=O)(=O)CC,71 µM (active),35.6 µM (active),2.24 µM (active),0.1 µM (active),0.894 µM (active),inactive,1.59 µM (active),35.6 µM (active),
ClC1=C(Cl)[C@]2(Cl)[C@@H]3[C@@H]4C[C@@H]([C@H]5O[C@@H]45)[C@@H]3[C@@]1(Cl)C2(Cl)Cl,inactive,,25.2 µM (active),3.17 µM (active),,,,,inactive
CC(=O)OC1(c2ccccc2)CCN(CCc2ccccc2)CC1,inactive,inactive,0.727 µM (active),40.9 µM (active),,25.1 µM (active),inactive,inactive,
O=C(CCCN1CCC2(CC1)C(=O)NCN2c1ccccc1)c1ccc(F)cc1,inactive,,0.977 µM (active),inactive,inactive,1.2 µM (active),inactive,inactive,inactive
CCCOCC(=Nc1ccc(Cl)cc1C(F)(F)F)n1ccnc1,inactive,inactive,35.6 µM (active),0.71 µM (active),5.03 µM (active),48.9 µM (active),0.283 µM (active),8.94 µM (active),
Cl/C=C\CCl,inactive,inactive,inactive,inactive,inactive,inactive,inactive,35.6 µM (active),
CC(=O)c1cc(C(C)(C)C)cc2c1CCC2(C)C,inactive,inactive,inactive,inactive,,inactive,inactive,31.7 µM (active),
COc1ccc([N+](=O)[O-])cc1O,inactive,,inactive,,,inactive,inactive,,inactive
Oc1ccc(C2(c3ccc(O)cc3)c3ccccc3-c3ccccc32)cc1,39.9 µM (active),inactive,79.6 µM (active),,20 µM (active),inactive,17.8 µM (active),79.6 µM (active),
CC(C)(C)C(O)/C(=C\c1ccc(Cl)cc1Cl)n1cncn1 (stereo not drawn),inactive,,34.2 µM (active),0.0342 µM (active),4.83 µM (active),,0.272 µM (active),38.4 µM (active),inactive
C[C@@H](Oc1ccc(Cl)cc1Cl)C(=O)O,inactive,inactive,,inactive,inactive,inactive,inactive,inactive,
O=C1NCN(c2ccccc2)C12CCN(CC1COc3ccccc3O1)CC2 (stereo not drawn),inactive,inactive,0.11 µM (active),,8.71 µM (active),7.56 µM (active),,inactive,
C[C@@H]1CC[C@@]2(OC1)O[C@H]1[C@@H](O)[C@H]3[C@@H]4CC[C@H]5C[C@@H](O[C@@H]6O[C@H](CO)[C@H](O[C@@H]7O[C@H](CO)[C@@H](O)[C@H](O[C@@H]8OC[C@@H](O)[C@H](O)[C@H]8O)[C@H]7O[C@@H]7O[C@H](CO)[C@@H](O)[C@H](O[C@@H]8O[C@H](CO)[C@@H](O)[C@H](O)[C@H]8O)[C@H]7O)[C@H](O)[C@H]6O)[C@H](O)C[C@]5(C)[C@H]4CC[C@]3(C)[C@H]1[C@@H]2C,inactive,,,inactive,inactive,11.6 µM (active),,inactive,inactive
